Calb FLC: C. albicans growth inhibition with fluconazole, primary screen, CaCi-2 strain, Alamar Blue fluorescence. growth inhibition, % (no concentration beside the values). AID 1979, 2009. 0.57% of 300,000 active. C. albicans CaCi-2 (fluconazole-resistant clinical isolate) + fluconazole, 48 h;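 active = growth inhibition above about 58% in most replicates, limit read from the data, passing the limit was not always enough; inconclusive = exactly half the replicates above a set limit; inactive = most replicates below a set limit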;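 also: all wells also contain fluconazole at 8 µg/ml as a sub-toxic cotreatment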
Beta apoptosis: inhibitors of cytokine-induced beta cell apoptosis, primary screen, luminescence | INS-1E cytokine-induced death, ATP luminescence, 48 h; percent of positive-control rescue, neutral wells zero | protection from apoptosis, % (no concentration beside the values) | 0.8% of 300,000 active;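 active = Every replicate reaches about 75%, or at least half do and their mean reaches it too, limit read from the data; inconclusive = At least half of replicates reach the limit but their mean does not; inactive = Under half of replicates reach the limit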;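 also: higher means more ATP so stronger rescue from cytokine killing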
Jurkat NFkB inh: inhibitors of induced NF-kB luciferase reporter, primary screen, TCR NF-kB activation inhibitor project, cell-based, luminescence, uHTS | Jurkat, PMA/ionomycin-induced NF-kB luciferase reporter | 0.53% of 330,000 active | inhibition, % at 4 µM; in the data active = inhibition above about 50%
697 NFkB inh: inhibitors of PMA/ionomycin-induced NF-kB reporter, 697 cells, primary screen, B-cell NF-kB inhibitor project, cell-based, luminescence, uHTS. inhibition, % at 4 µM. 697 B-cell NF-kB luciferase reporter, 16 h. 0.33% of 330,000 active; in the data active = inhibition above about 35%
Shn3 3UTR inh: reduction of Shn3 3'UTR firefly luciferase signal, primary screen, Schnurri-3 inhibitor project, cell-based, Clone20 osteoblasts, set 2. Clone20 osteoblast Shn3 3'UTR firefly luciferase, 24 h. inhibition, % at 12.5 µM. 0.52% of 360,000 active. AID 588674, 2011;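 active = mean inhibition of at least 75% with every replicate also reaching 75%; inconclusive = mean inhibition at least 75% but some replicate below; inactive = mean inhibition below 75%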
Hits are given with their value; 0 = inactive; ? = inconclusive; - = not tested or not shown. Compounds with a hit are over-represented: about 2% of the library has one in this group of screens.

SMILES	Calb FLC	Beta apoptosis	Jurkat NFkB inh	697 NFkB inh	Shn3 3UTR inh
CCN(CC)c1ccc(C(NC(=O)C(C)C)c2ccc3cccnc3c2O)cc1 (configuration not stated)	-	-	-	-	0
CS/C(=C\[N+](=O)[O-])Nc1ccc(Cl)cc1	102	0	0	0	0
COc1cc2ccccc2cc1C(=O)N(CCN(C)C)c1nc2ccc(Br)cc2s1	102	0	0	0	0
CC1CN(CC(O)COc2ccc(C#N)cc2)CCN1CC(O)COc1ccc(C#N)cc1 (configuration not stated)	0	0	0	0	0
CCOC(=O)c1c(SCCN2CCCCC2)n(-c2ccccc2)c(=S)n(-c2ccccc2)c1=O	-	-	-	-	0
CC(C)C[C@H](N)c1nnc(S(=O)(=O)Cc2ccc(F)cc2)o1	0	0	0	0	90
COc1ccc(-c2c[n+](CC(=O)N3c4ccccc4Sc4ccccc43)c3n2CCC3)cc1	0	0	0	0	0
c1ccc(-c2nc3nonc3nc2-c2ccccc2)cc1	0	135	0	0	0
Cc1ccc(-n2ncc(Br)c(Br)c2=O)cc1	97	-	-	-	96
O=c1c(Cl)c(NCCCO)cnn1-c1nc2ccccc2[nH]1	77.8	-	0	0	0
CCc1ccccc1NC(=O)CNC(=O)CCc1nc2sc3c(c2c(=O)[nH]1)CCCC3	0	-	0	0	0
CNc1cncc(-c2ccc(OC)cc2)n1	-	-	-	-	0
CC1(C)CC(NC(=O)COc2ccc3ccc(=O)oc3c2)CC(C)(C)N1	0	0	0	0	0
Oc1c(CN2CCN(c3ccccn3)CC2)cc(Cl)c2cccnc12	0	109	0	0	0
CCCN(CCC)c1nc(-c2ccccn2)nc2ccccc12	0	135	0	0	0
COc1cccc(COc2cc3ccccc3nc2C)c1	100	98	0	0	0
Cc1nc(C(=O)NNC(=O)c2c(-c3c(Cl)cccc3Cl)noc2C)cs1	0	86	0	0	0
O=C(NCC1COc2ccccc2O1)c1cccc(S(=O)(=O)N2CCOCC2)c1 (configuration not stated)	-	0	0	0	0
O=C(CSc1nnc(NC2CC2)s1)NN1C(=O)NC2(CCCCC2)C1=O	-	0	0	0	0
N/C(=N\OC(=O)COc1ccc(Cl)cc1Cl)c1ccccn1	0	0	0	0	0
CCOC(=O)c1c(NC(=O)C2c3ccccc3Oc3ccccc32)sc(C(C)=O)c1C	0	-	0	0	89
O=C(CCn1c(=O)oc2cc(Cl)ccc21)Nc1ccc(N2CCOCC2)cc1	0	0	0	0	0
C[C@H](C[C@H](O)[C@H]1OC1(C)C)C1=C2C[C@H](O)C3[C@@]4(C)CCC(=O)C(C)(C)C4CC[C@]3(C)[C@@]2(C)CC1 (some centres not stated)	-	0	0	0	0
C=CC[C@H](CC(=O)N[C@H](CO)Cc1ccccc1)C(=O)N[C@@H](COC(=O)[C@H](CC=C)CC(=O)OC(C)(C)C)Cc1c[nH]c2ccccc12	-	0	0	0	0
CC(=O)N/C(=C\c1ccccc1)C(=O)OC(C)C(=O)NCc1ccccc1 (configuration not stated)	0	0	0	0	0
SMILES	Calb FLC	Beta apoptosis	Jurkat NFkB inh	697 NFkB inh	Shn3 3UTR inh
CCC1(CCC(C)C)SC(N)=NC1=O (configuration not stated)	-	-	-	-	0
Cc1cc(C(=O)NC2CCCCCCC2)ccc1[N+](=O)[O-]	0	0	0	0	0
Cc1cc(C)n(-c2nc3ccccc3c(=O)n2OCC#N)n1	81	84	0	0	0
COc1ccc(Cl)cc1C(=O)NNC(=O)c1ccc(F)c(S(=O)(=O)N2CCOCC2)c1	-	0	0	0	0
O=C1C(Cl)=C(N2CCN(c3ccccc3[N+](=O)[O-])CC2)C(=O)c2ccccc21	0	0	-	-	96
COc1cccc(/C=C2/C(=O)NN(c3ccc(F)cc3)C2=O)c1	0	0	0	0	0
CCCCC1S/C(=N/N=C/c2ccco2)NC1=O (configuration not stated)	99.9	0	0	0	0
CSc1ccc(S(=O)(=O)N2CCC(C(=O)NC3CC3)CC2)cc1	0	0	0	0	0
Cc1ccccc1C(=O)NNC(=S)NC(=O)c1ccc(Cl)cc1Cl	91	-	0	0	0
Cc1ccc(-c2nc(N/N=C/c3cccnc3)c3ccccc3n2)cc1	0	76	0	0	0
COCCCN1C(=O)C(CC(=O)NCc2cccs2)CC(C(=O)N(C(C)C)C(C)C)=C1C (configuration not stated)	-	-	-	-	0
O=C1N/C(=C/c2ccc(N3CCOCC3)o2)C(=O)N1c1ccccc1	-	0	-	-	92
CCc1ccc(S(=O)(=O)/N=C2\C=C(NS(=O)(=O)c3ccccc3)C(=O)c3ccccc32)cc1	0	-	0	0	0
COc1ccc(C(=O)NC(=S)NNC(=O)c2ccccc2O)cc1	0	0	0	0	0
CC(=O)C1=CCC(c2cccs2)N(S(=O)(=O)c2ccc(C)cc2)C1 (configuration not stated)	-	-	-	-	0
CN(CC(=O)Nc1cccc(C(F)(F)F)c1)C1=NS(=O)(=O)c2ccccc21	-	0	0	0	0
CCCCc1c(O)nc(SCC(=O)Nc2cccc3ccccc23)n(-c2ccccc2OC)c1=O	83.1	0	0	0	0
CC(=O)c1nn(-c2cccc(Br)c2)cc1C(=O)c1ccc(C)cc1	95	0	0	0	0
COCCSc1nnc(NC(=O)CCS(=O)(=O)c2ccccc2)s1	88.2	0	0	0	0
O=C(C(=Cc1ccccc1)CN1CCCCC1)c1ccccc1	-	-	-	-	95
CCCCn1c(N)c(N(C(=O)CSc2nncn2-c2ccccc2)C2CCCC2)c(=O)[nH]c1=O	-	-	-	-	0
CC1(NC(=O)CCc2nc3ccccc3c(=O)[nH]2)CCS(=O)(=O)C1 (configuration not stated)	0	0	0	0	0
CSCCC1NC2(C(=O)Nc3c(C)cc(Cl)cc32)[C@@H]2C(=O)N(C3CCCC3)C(=O)[C@H]12 (some centres not stated)	84	-	0	0	0
Cc1ccc(NC(=O)COC(=O)c2c(-c3ccccc3)noc2C)c(C)c1	-	0	0	0	0
O=C(OCCN1C(=O)c2cccc3c(N4CCOCC4)ccc(c23)C1=O)c1ccccc1Cl	0	0	-	-	86
SMILES	Calb FLC	Beta apoptosis	Jurkat NFkB inh	697 NFkB inh	Shn3 3UTR inh
N#CCC(=O)N/N=C/c1cc(-c2ccccc2)n(-c2ccc(Cl)cc2)c1-c1ccccc1	0	109	0	0	-
Nc1nc(CN2CCCCCC2)nc(Nc2ccc(F)cc2)n1	0	0	0	0	0
COc1cc(OC)cc(C(=O)NNC(=O)C(CCC(N)=O)NS(=O)(=O)c2ccc(Cl)cc2)c1 (configuration not stated)	-	-	-	-	0
Cc1ncc(CO)c(/C=N/NC(=S)Nc2ccc(Cl)c(Cl)c2)c1O	110	0	0	0	0
COC(=O)c1ccc(-c2cc3onc(-c4ccccc4)c3c(=O)n2C)cc1	-	0	0	0	0
O=C(c1ccc(N2C(=O)CCC2=O)cc1)N1CCCSC1=Nc1ccccc1	-	-	-	-	0
COC(=O)N(C)c1nc2ccccc2s1	0	0	0	0	0
Cc1ccc2nc(Cl)c3nnnn3c2c1	97	0	0	0	97
Cc1cc(C)cc(OCC(O)CN2CCC(CN3C(=O)c4cccc5cccc(c45)C3=O)CC2)c1 (configuration not stated)	0	78	0	0	0
O=C1NC(=O)C(=Cc2ccccc2[N+](=O)[O-])S1	-	-	-	-	0
